Results filed as inconclusive are left out. Values without a mark were called inactive. Activity calls are given as the source filed them. Calls follow the shape of the dose curve; as a rule, active = well fitted cell-killing curve with a large enough effect; inconclusive = small, poorly fitted or top-dose-only effect, or effect the other way; inactive = flat fitted curve, though single readings scatter.
Assay: MultiTox-Fluor Cytotoxicity Assay - LYMP1-002 - Live Cells (AID 955)
Conditions: LYMP1-002 lymphoblastoid live-cell protease fluorescence viability; series mostly up to 46.1 µM; viability change, negative = cytotoxic: at the top concentration
Description: NIH Chemical Genomics Center [NCGC]
NIH Molecular Libraries Screening Centers Network [MLSCN]
National Institutes of Environmental Health Sciences [NIEHS]
National Toxicology Program [NTP]
We have developed a 1536-well cell-based assay for quantitative high throughput screening (qHTS) against a number of cell lines to determine in vitro cytotoxicity of small molecules. This particular assay uses a human lymphoblastoid cell line (LYMP1-002) purchased from Coriell Institute.
NCGC Assay Protocol Summary:
The MultiTox-Fluor Cytotoxicity Assay (Promega) is a homogeneous method to simultaneously measure the relative number of live and dead cells in culture by detecting changes in cell membrane integrity. There are two fluorogenic peptide substrates in the assay reagent. Viable cells are determined when the cell-permeant substrate (GF-AFC) enters the cell and is cleaved by protease from live cells resulting in liberated fluorophore. This live-cell protease activity restricted to viable cells is proportional to cell number. The dead cells are determined by using fluorogenic cell-impermeant peptide substrate (bis-AAF-R110) which cleaved by dead cell proteases leaking from damaged cell membrane.
Using the MultiTox-Fluor Cytotoxicity Assay, the relative number of live cells was measured in the lymphoblastoid cell line with complete culture medium following compound treatment for 16 hours. The assay was performed in opaque black Kalypsys 1536-well plates. In the screen, tetraoctylammonium bromide was used as positive control. Library compounds were measured for their ability to cause acute toxicity in the cell line, as reflected by a decrease in live cell protease activity, in a concentration-dependent manner. […] AC50 values were determined from concentration-response data modeled with the standard Hill equation.
qHTS protocol for MultiTox-Fluor Cytotoxicity assay
[Step] [Parameter] [Value] [Description]
1. Reagent; 5 uL; 2500 lymphoblastoid cells/well
2. Time; 5 hr; 37 C incubation
4. Controls; 23 nL; Tetraoctylammonium bromide 6.4pM to 92 uM
5. Time; 16 hr; 37 C incubation
6. Reagent; 5 uL; MuliTox-Fluor Assay reagent
7. Time; 60 min; Room Temperature
8. Detection; live-cell fluorescence (Ex/Em=405/510); EnVision plate reader
Keywords: cell viability, cytotoxicity, lymphoblastoid cell line, fluorescence, NTPHTS, NTPHTS_NCGC, NIEHS, EPA, DSSTox, MLSMR, MLSCN, NIH Roadmap, qHTS, NCGC
For `Cc1nnc(NS(=O)(=O)c2ccc(N)cc2)s1`, the “viability change, negative = cytotoxic” value was 6.18%.
In the case of `CN(C)c1ccc(C(=C2C=CC(=[N+](C)C)C=C2)c2ccc(N(C)C)cc2)cc1`, the Potency is reported as 10 µM (active).
With `COc1ccc2cc3[n+](cc2c1OC)CCc1cc2c(cc1-3)OCO2` the “viability change, negative = cytotoxic” value was -10.8%.
In the case of `O=C(O)c1cc(=O)[nH]c(=O)[nH]1`, the “viability change, negative = cytotoxic” value is reported as 6.7%.
In the case of `CCc1cc(C(N)=S)ccn1`, the “viability change, negative = cytotoxic” value is reported as 7.68%.
In the case of `Cc1noc(NS(=O)(=O)c2ccc(N)cc2)c1C`, the “viability change, negative = cytotoxic” value is reported as -6.6%.
With `CC(=O)[C@H]1CC[C@H]2[C@@H]3CCC4=CC(=O)CC[C@]4(C)[C@H]3CC[C@]12C` the Potency was “inactive”.
For `NC(N)=NC(N)=NCCc1ccccc1`, the “viability change, negative = cytotoxic” value was 0.633%.
With `NNC(=O)c1ccncc1` the “viability change, negative = cytotoxic” value was -0.384%.
With `Cc1ncc([N+](=O)[O-])n1CCO` the “viability change, negative = cytotoxic” value was -9.48%.
With `Cc1ccnc2c1NC(=O)c1cccnc1N2C1CC1` the “viability change, negative = cytotoxic” value was -8.11%.
With `CC1=NN(c2ccccc2)C(=O)C1` the “viability change, negative = cytotoxic” value was 3.51%.
In the case of `C[C@]12C=CC(=O)C=C1CC[C@@H]1[C@@H]2C(=O)C[C@@]2(C)[C@H]1CC[C@]2(O)C(=O)CO`, the “viability change, negative = cytotoxic” value is reported as -3.37%.
In the case of `CC[C@H](C)C(=O)O[C@H]1C[C@@H](C)C=C2C=C[C@H](C)[C@H](CC[C@@H]3C[C@@H](O)CC(=O)O3)[C@H]21`, the “viability change, negative = cytotoxic” value is reported as -10.6%.
In the case of `N=C(N)c1ccc(OCCCCCOc2ccc(C(=N)N)cc2)cc1`, the “viability change, negative = cytotoxic” value is reported as -20.4%.
In the case of `Cc1cc(NS(=O)(=O)c2ccc(N)cc2)no1`, the “viability change, negative = cytotoxic” value is reported as -10.3%.
For `O=C(N[C@H](CO)[C@H](O)c1ccc([N+](=O)[O-])cc1)C(Cl)Cl`, the “viability change, negative = cytotoxic” value was -0.508%.

Reference: PubChem BioAssay (NCATS)
% is scaled to controls: 0 for no effect and ±100 for the full control effect; potency is read from the fitted curve at half-maximal effect.
